For eight compounds, Percent Effect results are on record in ChEMBL document CHEMBL3988442, “University of Dundee, Small-Polar-MMV Screening Library” (2021).

Set-up in all cases: scale not given: direction of the effect not stated beside the values
The target in assay [1] is Protein translocase subunit SecA (Escherichia coli (strain K12)) (UniProt P10408). The assay can be described thus: Assay to Identify E. coli SecA ATPase Inhibitors. The following applies: 30 µM. Format: functional.
Assay [2] addresses T1, Ubiquitin-activating enzyme e1, putative (Leishmania donovani (strain BPK282A1)) (UniProt E9BSI1).
T1 sequence (whole entry): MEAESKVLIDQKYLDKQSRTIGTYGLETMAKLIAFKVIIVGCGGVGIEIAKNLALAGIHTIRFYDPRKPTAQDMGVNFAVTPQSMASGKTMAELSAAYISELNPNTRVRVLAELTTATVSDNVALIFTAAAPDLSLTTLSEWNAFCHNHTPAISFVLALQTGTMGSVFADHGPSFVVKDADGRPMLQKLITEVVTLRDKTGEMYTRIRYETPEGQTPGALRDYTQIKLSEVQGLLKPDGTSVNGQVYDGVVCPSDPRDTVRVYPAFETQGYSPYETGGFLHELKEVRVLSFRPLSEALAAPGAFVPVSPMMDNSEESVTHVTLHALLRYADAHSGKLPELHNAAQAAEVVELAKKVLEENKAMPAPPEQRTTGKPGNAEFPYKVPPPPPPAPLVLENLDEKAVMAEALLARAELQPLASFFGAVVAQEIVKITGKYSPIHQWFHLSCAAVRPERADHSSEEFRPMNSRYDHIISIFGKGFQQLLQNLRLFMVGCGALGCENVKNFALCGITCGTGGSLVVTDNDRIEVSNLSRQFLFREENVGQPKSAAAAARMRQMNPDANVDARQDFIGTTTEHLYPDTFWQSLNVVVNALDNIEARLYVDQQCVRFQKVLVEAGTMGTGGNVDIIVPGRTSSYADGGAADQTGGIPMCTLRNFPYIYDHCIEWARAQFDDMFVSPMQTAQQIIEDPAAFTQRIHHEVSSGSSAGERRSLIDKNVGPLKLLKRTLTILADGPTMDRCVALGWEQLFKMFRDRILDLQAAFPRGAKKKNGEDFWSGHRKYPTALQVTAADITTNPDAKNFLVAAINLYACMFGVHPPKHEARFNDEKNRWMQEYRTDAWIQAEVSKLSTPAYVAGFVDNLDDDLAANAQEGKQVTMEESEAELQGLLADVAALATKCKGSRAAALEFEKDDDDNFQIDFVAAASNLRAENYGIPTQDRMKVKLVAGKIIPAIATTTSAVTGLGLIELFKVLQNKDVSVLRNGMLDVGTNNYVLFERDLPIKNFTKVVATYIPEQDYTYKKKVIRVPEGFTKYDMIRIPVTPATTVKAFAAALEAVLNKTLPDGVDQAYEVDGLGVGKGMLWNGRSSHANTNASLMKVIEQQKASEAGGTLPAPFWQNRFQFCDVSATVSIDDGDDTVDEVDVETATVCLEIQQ
The assay can be described thus: Leishmania donovani Ubiquitin Activating Enzyme (LdE1). Format: functional. The conditions noted are these: 30 µM.

The target of assay [3] is AMP-activated protein kinase, AMPK (Homo sapiens) (UniProt P54646+O43741+P54619+Q9UGJ0+Q9Y478+Q13131+Q9UGI9). Kind of assay: AMP-dependent Kinase enzyme assay. An in vitro enzyme assay that detects ADP turnover that is directly proportional to AMPK activity. This uses naive AMPK that is activated during the assay with MK-8722. Format: functional. The following applies: 30 µM.

Assay [4] addresses Sialic acid-binding Ig-like lectin 9 (Homo sapiens) (UniProt Q9Y336). The assay can be described thus: Hs-Siglec9 ALPHAscreen SOP 20170721. The conditions noted are these: 10 µM. On the technique in general: In Alpha technology, singlet oxygen from a donor bead excites a nearby acceptor bead.
The test system of assay [5] is Trypanosoma cruzi. Kind of assay: Trypanosoma cruzi phosphomannomutase and mannose-1-phosphate guanylyltransferase assay. It counts as functional. The conditions noted are these: 10 µM.
In assay [6] the target is T2, Arginase-2, mitochondrial (Homo sapiens) (UniProt P78540).
T2 sequence (whole entry): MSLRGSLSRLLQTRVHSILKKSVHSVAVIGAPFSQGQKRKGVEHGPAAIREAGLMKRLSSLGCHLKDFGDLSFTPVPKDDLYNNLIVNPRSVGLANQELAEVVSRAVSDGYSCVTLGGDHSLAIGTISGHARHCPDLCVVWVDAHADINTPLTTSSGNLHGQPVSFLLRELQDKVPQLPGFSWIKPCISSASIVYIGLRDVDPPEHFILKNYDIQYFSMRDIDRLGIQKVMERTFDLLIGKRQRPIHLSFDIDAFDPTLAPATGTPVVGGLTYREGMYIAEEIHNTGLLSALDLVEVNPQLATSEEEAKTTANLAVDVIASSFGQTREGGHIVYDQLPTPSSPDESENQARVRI
Kind of assay: in vitro enzyme assay to detect the production of urea directly proportional to the activity of Arginase II. Note: in the data most compounds retested in dose-response had high values. The conditions noted are these: 33.3 µM. It counts as functional.

Assay [7] has as its target T3, Proteasome subunit beta (Trypanosoma cruzi) (UniProt O96673).
T3 sequence (whole entry): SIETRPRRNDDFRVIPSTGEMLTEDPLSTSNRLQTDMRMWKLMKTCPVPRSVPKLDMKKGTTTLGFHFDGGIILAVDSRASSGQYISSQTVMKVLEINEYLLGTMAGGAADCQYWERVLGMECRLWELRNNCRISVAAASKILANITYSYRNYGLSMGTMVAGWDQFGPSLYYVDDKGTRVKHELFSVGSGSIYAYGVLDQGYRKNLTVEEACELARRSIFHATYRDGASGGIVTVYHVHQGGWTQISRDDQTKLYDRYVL
The assay can be described thus: Trypanosoma cruzi proteasome chymotrypsin-like activity (TcProtChymo) assay. Note: in the data most compounds retested in dose-response had high values. The conditions noted are these: 9.37 µM. Format: functional.

The species named for assay [8] is Homo sapiens. Kind of assay: To identify inhibition of the IFN signalling (Jak-Stat) pathway via expression of an eGFP reporter gene under the control of an IFN-stimulated response element (ISRE) containing MxA promoter. Format: functional. The following applies: 30 µM. In general terms: Reporter assays use an easily measured gene product as a stand-in for the process of interest.

For assay [9], the target named is T4, Tyrosyl-tRNA synthetase, putative (Trypanosoma cruzi (strain CL Brener)) (UniProt Q4DSP6).
T4 sequence (whole entry): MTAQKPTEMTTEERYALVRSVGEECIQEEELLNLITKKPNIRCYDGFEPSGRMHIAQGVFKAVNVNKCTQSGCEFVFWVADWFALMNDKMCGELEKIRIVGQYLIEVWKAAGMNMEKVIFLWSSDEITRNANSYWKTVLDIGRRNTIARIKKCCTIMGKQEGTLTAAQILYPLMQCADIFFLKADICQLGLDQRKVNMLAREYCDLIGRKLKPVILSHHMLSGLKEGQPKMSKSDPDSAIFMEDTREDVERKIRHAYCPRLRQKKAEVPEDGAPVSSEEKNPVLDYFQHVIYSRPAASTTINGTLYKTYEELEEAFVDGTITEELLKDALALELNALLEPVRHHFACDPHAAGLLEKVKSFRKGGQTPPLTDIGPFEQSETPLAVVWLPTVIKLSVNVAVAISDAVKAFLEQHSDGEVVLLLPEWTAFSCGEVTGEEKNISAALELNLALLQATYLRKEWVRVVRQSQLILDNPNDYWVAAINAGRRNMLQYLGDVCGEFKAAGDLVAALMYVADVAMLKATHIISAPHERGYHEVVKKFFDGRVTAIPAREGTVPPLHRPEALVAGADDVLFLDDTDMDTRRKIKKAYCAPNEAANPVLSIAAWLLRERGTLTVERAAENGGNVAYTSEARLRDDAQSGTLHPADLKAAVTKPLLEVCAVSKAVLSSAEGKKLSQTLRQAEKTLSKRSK
Kind of assay: Trypanosoma cruzi tyrosyl tRNA synthetase (TcYRS) _High Tyrosine SOP. Note: in the data most compounds retested in dose-response had high values. Format: functional. The conditions noted are these: 30 µM.

The target in assay [10] is T4, Tyrosyl-tRNA synthetase, putative (Trypanosoma cruzi (strain CL Brener)). The assay can be described thus: Trypanosoma cruzi tyrosyl tRNA synthetase (TcYRS) SOP. Format: functional. The following applies: 30 µM.
Assay [11] has as its target Chromo domain-containing protein 1 (Saccharomyces cerevisiae (strain ATCC 204508 / S288c) (Baker's yeast)) (UniProt P32657). Kind of assay: ScCHD-1 Enzyme Inhibition Assay. Note: in the data most compounds retested in dose-response had high values. It counts as functional. The conditions noted are these: 30 µM.

For some of these results: Entries with a potency or affinity are not part of this list.

Sequence of Sialic acid-binding Ig-like lectin 9 (Homo sapiens) (Q9Y336 whole entry): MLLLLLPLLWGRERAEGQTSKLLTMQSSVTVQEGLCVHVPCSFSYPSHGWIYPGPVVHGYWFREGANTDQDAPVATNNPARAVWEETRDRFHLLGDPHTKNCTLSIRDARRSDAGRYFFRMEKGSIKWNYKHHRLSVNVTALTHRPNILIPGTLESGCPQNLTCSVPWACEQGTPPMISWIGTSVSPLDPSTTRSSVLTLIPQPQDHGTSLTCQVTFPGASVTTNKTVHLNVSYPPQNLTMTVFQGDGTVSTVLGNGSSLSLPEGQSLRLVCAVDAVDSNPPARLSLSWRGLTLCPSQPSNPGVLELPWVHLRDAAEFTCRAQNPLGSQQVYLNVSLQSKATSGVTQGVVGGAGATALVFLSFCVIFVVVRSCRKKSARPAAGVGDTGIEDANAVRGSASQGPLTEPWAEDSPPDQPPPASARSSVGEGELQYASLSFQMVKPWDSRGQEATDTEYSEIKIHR
Sequence of Chromo domain-containing protein 1 (Saccharomyces cerevisiae (strain ATCC 204508 / S288c) (Baker's yeast)) (P32657 whole entry, the tested form may be a part): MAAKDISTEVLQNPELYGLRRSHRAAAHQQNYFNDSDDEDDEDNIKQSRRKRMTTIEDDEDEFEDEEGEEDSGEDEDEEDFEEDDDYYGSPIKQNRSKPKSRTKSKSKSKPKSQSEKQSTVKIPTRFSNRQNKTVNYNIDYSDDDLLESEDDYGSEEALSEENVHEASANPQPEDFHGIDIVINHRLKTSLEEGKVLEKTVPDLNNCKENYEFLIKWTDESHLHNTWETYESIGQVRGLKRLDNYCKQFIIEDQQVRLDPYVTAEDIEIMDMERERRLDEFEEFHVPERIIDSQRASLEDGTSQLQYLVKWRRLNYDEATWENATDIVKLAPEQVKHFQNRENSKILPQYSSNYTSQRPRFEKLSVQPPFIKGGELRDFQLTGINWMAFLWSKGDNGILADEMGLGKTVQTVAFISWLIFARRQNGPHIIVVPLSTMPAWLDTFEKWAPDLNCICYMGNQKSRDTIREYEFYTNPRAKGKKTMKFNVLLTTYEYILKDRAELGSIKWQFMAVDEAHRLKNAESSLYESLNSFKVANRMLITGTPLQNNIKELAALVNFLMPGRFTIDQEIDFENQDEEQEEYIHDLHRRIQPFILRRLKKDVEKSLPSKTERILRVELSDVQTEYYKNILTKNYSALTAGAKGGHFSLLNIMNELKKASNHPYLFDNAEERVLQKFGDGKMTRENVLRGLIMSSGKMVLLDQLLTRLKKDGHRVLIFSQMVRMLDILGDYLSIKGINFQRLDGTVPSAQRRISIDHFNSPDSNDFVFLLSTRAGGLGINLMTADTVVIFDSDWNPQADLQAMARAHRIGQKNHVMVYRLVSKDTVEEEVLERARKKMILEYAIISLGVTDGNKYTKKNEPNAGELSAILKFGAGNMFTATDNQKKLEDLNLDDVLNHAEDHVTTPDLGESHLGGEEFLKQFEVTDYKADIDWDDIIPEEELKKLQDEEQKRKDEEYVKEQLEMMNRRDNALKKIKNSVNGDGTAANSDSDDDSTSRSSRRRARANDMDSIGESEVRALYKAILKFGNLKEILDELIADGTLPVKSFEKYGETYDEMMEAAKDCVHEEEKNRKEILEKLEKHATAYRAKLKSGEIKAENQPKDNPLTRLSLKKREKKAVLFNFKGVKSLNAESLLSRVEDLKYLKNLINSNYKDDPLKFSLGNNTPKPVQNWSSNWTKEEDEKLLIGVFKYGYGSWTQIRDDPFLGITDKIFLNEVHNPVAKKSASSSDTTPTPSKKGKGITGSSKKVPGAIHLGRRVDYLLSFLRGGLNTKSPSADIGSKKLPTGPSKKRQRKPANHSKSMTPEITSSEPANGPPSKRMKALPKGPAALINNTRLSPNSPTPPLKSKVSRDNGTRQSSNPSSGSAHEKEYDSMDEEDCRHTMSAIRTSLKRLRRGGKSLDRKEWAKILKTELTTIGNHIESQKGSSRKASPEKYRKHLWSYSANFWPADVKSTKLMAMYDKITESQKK
Sequence of Protein translocase subunit SecA (Escherichia coli (strain K12)) (P10408 whole entry): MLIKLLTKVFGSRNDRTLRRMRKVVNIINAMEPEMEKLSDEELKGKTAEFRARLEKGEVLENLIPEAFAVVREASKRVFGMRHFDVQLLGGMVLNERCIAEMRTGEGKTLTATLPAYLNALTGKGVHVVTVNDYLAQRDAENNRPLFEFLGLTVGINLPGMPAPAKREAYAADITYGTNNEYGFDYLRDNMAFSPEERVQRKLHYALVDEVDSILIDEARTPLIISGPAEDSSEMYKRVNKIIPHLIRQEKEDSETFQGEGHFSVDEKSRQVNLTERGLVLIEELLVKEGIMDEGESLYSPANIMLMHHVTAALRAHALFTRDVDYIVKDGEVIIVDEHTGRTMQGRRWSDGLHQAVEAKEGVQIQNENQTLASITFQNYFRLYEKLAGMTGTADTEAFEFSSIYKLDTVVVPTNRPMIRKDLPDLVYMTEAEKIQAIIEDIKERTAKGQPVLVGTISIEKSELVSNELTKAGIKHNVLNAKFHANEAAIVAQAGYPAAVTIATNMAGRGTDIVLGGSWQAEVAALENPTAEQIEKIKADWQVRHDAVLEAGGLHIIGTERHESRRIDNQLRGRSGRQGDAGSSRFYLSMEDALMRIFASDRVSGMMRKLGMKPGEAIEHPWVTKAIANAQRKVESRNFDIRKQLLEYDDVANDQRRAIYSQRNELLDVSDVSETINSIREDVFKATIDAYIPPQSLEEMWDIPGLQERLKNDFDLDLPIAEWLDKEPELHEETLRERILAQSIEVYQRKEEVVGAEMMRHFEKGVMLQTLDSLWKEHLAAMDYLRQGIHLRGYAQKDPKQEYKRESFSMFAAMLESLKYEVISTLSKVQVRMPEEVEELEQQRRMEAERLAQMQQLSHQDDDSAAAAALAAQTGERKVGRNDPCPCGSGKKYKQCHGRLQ

As for `Cc1c(C)n(Cc2ccncc2)c2nc3c(c(N)c12)CCCCC3`, the Percent Effect in assay [1] was -2.06%; in assay [2] it was 6.67%; in assay [3], 9.29%; in assay [4], 1.27%; in assay [5] it was 9.43%; in assay [6], -1.94%. Besides, the Percent Effect in assay [7] is 15.3%; in [8] it was 43.7%; in assay [9], 3.17%; in assay [10], 12.8%; in assay [11], -10.9%.

Consider `Cn1c(C(F)(F)F)nn(CCNC(=O)NCc2ccccc2)c1=O`, for which the Percent Effect is -6.75% in [1]; 0% in assay [2]; -5.98% in assay [3]; 26.1% in assay [4]; 7.25% in assay [5]; 15% in assay [6]. Also, the Percent Effect in [7] was 1.6%; in assay [8] it was 8.74%; in assay [9] it was 4.3%; in assay [10], 12.5%; in assay [11], -7.03%.

In the case of `COc1ncccc1NC(=O)C1CCN(S(C)(=O)=O)CC1`, the Percent Effect was -2.31% in assay [1]; 15.6% in assay [2]; -6.01% in assay [3]; 4.87% in [4]; 0.749% in assay [5]; -0.356% in [6]. Besides, the Percent Effect in [7] is 6.42%; in assay [8], 15.1%; in assay [9], 6.8%; in [10], 21.9%; in assay [11], -9.19%.

Take `Cc1ccc2cnn(CCC(=O)NCc3c(C)nn(C)c3C)c2c1`: the Percent Effect in assay [1] was -6.31%; in assay [2], 2.6%; in assay [3], 0.586%; in assay [4] it was 1.87%; in [5], 0.492%; in [6], -1.38%. Moreover, the Percent Effect in assay [7] was 8.98%; in [8], 7.06%; in assay [9], 3.23%; in assay [10], 6.17%; in assay [11], -1.97%.

`O=C(Nc1ccccc1F)N1CCN(Cc2noc(C3CC3)n2)CC1`: the Percent Effect in assay [1] was -1.58%; in [2], 11.4%; in assay [3] it was 5.8%; in [4], 0.391%; in [5] it was -2.36%; in assay [6] it was 4.09%. For the same compound, the Percent Effect was 8.4% in assay [7]; 4.54% in assay [8]; 5.21% in [9]; 20.2% in assay [10]; -23.3% in [11].

With `CN1CCc2c(C#N)c(NCc3ccco3)n3cnnc3c2C1`, the Percent Effect in assay [1] is -7.61%; in [2], 15.8%; in [3], 0.706%; in [4] it was 6.25%; in assay [5], 1.07%; in assay [6], 0%. Further, the Percent Effect in [7] is 14.5%; in assay [8] it was -6.85%; in assay [9] it was 4.25%; in assay [10], 15.6%; in assay [11] it was -17.9%.

As to `Cc1cc(C)c2cc(CNCc3ccccc3)c3nn(C)c(=O)n3c2c1`, the Percent Effect is -8.18% in [1]; 9.46% in assay [2]; -1.18% in assay [3]; 8.69% in assay [4]; 2.96% in [5]; -2.09% in assay [6]. The Percent Effect in assay [7] was 10.3%; in assay [8], 13.4%; in assay [9], 4.3%; in assay [10], 3.9%; in assay [11], -30.5%.

As for `COC1COC2(CCN(Cc3ccccc3Cl)CC2)C1` (stereo not drawn), the Percent Effect was -5.82% in [1]; 1.33% in assay [2]; 7.01% in assay [3]; 5.98% in assay [4]; -0.982% in assay [5]; 2.29% in [6]. Further, the Percent Effect was 11.5% in assay [7]; 20.8% in assay [8]; -2.12% in [9]; 5.13% in assay [10]; 0.93% in assay [11].
